Data from PubChem BioAssay.
Potency and affinity values are given separately. Records with an inconclusive call do not appear. Active and inactive are the calls of the source. Unless noted, no rule for the calls is given here.

Assays:
[1] = cytotoxicity in PAX8-dependent RMG-1 cells, dose response, cell-based, cherry-pick (AID 687029;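 active = signal drop whose fitted half-maximal concentration is at most twice the top valid dose, in every test run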;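 also: cells exposed to compound for 96 hours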)
[2] = inhibitors of CMV-promoter luciferase reporter, dose response, counter-screen for Pax8 inhibitor project, cell-based, HEK293, luminescence, dry powder (AID 743020;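 active = signal-lowering compounds whose fitted half-maximal concentration is at or below twice the top tested dose in every run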;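 also: HEK293 cells stably expressing the CMV luciferase reporter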)
[3] = non-specific cell cytotoxicity, dose response, cytotoxicity control for PAX8 inhibitor project, plate reader, dry powder samples (AID 743021)

Measured: outcome

CCN(CC)c1ccc2c(cc1=O)[C@@H](NC)CCc1cc(OC)c(OC)c(OC)c1-2
inactive: [1] | [2] | [3]

CC1=CC(=O)C(C(C)C)=C/C1=N/OS(=O)(=O)c1ccccc1
inactive: [1] | [2] | [3]

COc1cccc2c1C(=O)c1c(O)c3c(c(O)c1C2=O)CC(O)(C(C)=NNC(=O)c1ccc(Cl)c(Cl)c1)CC3OC1CC(N)C(O)C(C)O1 (stereo not drawn)
inactive: [1] | [2] | [3]

CCOc1ccc2c(c1)C(C)=CC(C)(C)N2S(=O)(=O)c1ccc(NC(C)=O)cc1
inactive: [1] | [2] | [3]

Cc1ccc(NC(=O)/C=C/c2ccc([N+](=O)[O-])s2)c(C)c1
inactive: [1] | [2] | [3]

CCSc1nsc(NC(=O)Nc2cccc(F)c2)n1
inactive: [1] | [2] | [3]

C=CCC[C@@H](Cc1ccc(F)cc1)C(=O)OC[C@@H](Cc1c[nH]c2ccccc12)NC(=O)[C@H](CC=C)CC(=O)N(CCO)Cc1ccccc1
inactive: [1] | [2] | [3]

CCN(CC)S(=O)(=O)c1cc(OC)ccc1N=Nc1ccc(O)c2ncccc12
inactive: [1] | [2] | [3]

Cc1cc(C)c(C(=O)/C=C/c2cccc3ccccc23)c(=O)[nH]1
inactive: [1] | [2] | [3]

CN(N=Nc1nc[nH]c1C(N)=O)C1CCCCC1
inactive: [1] | [2] | [3]

COc1ccc(CC2C(=O)NC(C)C(=O)N(C)C3Cc4ccc(cc4)Oc4cc(ccc4O)CC(C(=O)NC(C)C(=O)NC(C)C(=O)N2C)N(C)C3=O)cc1 (stereo not drawn)
inactive: [1] | [2] | [3]

O=[N+]([O-])c1cc2c(ccc3occc32)o1
inactive: [1] | [2] | [3]

COc1ccc(/C=C2\CN(Cc3ccccc3)C/C(=C\c3ccc(OC)c(O)c3)C2=O)cc1O
inactive: [1] | [2] | [3]

O=c1cc(C(Cl)(Cl)Cl)oc2c1ccc1ccccc12
inactive: [1] | [2] | [3]

Oc1ccc(C[C@H]2CNC(=S)N2CC2CCCN2C[C@H](Cc2ccc(O)cc2)N2C[C@H](Cc3ccc(O)cc3)N(CC3CCCCC3)C2=S)cc1 (stereo partly drawn)
inactive: [1] | [2] | [3]

Oc1[nH]c2ccc(Br)cc2c1N=NC(=S)N1CCOCC1
inactive: [1] | [2] | [3]

O=C(Nc1ccc(Cl)cc1)/C(=C/c1cccc(O)c1)c1nc2ccccc2s1
inactive: [1] | [2] | [3]

CCCCCCN(C(=O)CCCN1C(=O)NC(c2ccc(-c3ccccc3)cc2)C(C(=O)OCc2ccccc2)=C1C)C(C)C(=O)NCCCC (stereo not drawn)
inactive: [1] | [2] | [3]

O[C@@H]1[C@@H](O)C=C2CCN3Cc4cc5c(cc4[C@H]1C23)OCO5 (stereo partly drawn)
inactive: [1] | [2] | [3]

CN=c1scc(-c2cccs2)n1/N=C/c1ccccc1O
inactive: [1] | [2] | [3]

CNc1ccc(Br)cc(C(=O)/C=C/c2cc(OC)ccc2OC)c1=O
inactive: [1] | [2] | [3]

Cc1ccc(CCc2nnc(SCC(=O)Nc3cccc(Cl)c3)n2-c2ccccc2)o1
inactive: [1] | [2] | [3]

O=C(CCc1ccc(S(=O)(=O)NCc2ccccc2)cc1)NCc1cccnc1
inactive: [1] | [2] | [3]

O=C(Cn1ncc(Cl)c(Cl)c1=O)Nc1ccc2c(c1)OCO2
inactive: [1] | [2] | [3]

Cc1ccc2nc(NNC(=O)c3ccc(S(=O)(=O)N4CCc5ccccc5C4)cc3)sc2c1
inactive: [1] | [2] | [3]

CCCCCCCn1c2c(c(=N)c3c1CCC3)CCCC2
inactive: [1] | [2] | [3]

Cc1cccc(CS(=O)(=O)c2ncc(Cl)c(C(=O)Nc3ccc(F)cc3)n2)c1
inactive: [1] | [2] | [3]

O=C(Cn1ncc(Cl)c(Cl)c1=O)NC(=O)NC1CCCCC1
inactive: [1] | [2] | [3]

COC(=O)[C@@]12C[C@@H](CC(=O)N3CCN(C(=O)c4ccco4)CC3)C(=O)N(Cc3ccccc3)C1=CCC(C)(C)C2
inactive: [1] | [2] | [3]

COc1ccc([N+](=O)[O-])c(S(=O)(=O)c2ccccc2)n1
inactive: [1] | [2] | [3]

COc1cc2c(c(OC)c1OC)-c1ccc(OC)c(=O)cc1C(NC(C)=O)CC2 (stereo not drawn)
inactive: [1] | [2] | [3]
